Holding throughout (assay): Cytotoxic Profiling of Annotated Libraries Using Quantitative High-Throughput Screening (AID 1296008); also: nearly all actives have a fitted effect of over 60% in size
Common to all, as to settings: Five cell lines viability, CellTiter-Glo ATP luminescence, 48-72 h; max response: hits give low values
In general terms: In ATP-based viability assays light output follows the ATP content of the culture.

One experiment has as its system HaCat. The method in brief: (§1)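 Cells exposed to compounds for 48 or 72 hr at 37 degrees Celsius. Viability read as ATP-coupled luminescence with CellTiter-Glo after 10 min at room temperature.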
The subject of a further experiment is KB-3-1. In short, it runs like this: as §1
The subject of the next experiment is NIH3T3. The method in brief: as §1

Inconclusive results are not listed. A number with no mark means an inactive call. Active and inactive are the calls of the source. Calls follow the shape of the dose curve; as a rule, active = well fitted inhibition curve with a large enough effect; inconclusive = small, poorly fitted or top-dose-only effect; inactive = flat fitted curve, though single readings scatter.
% is scaled to controls: 0 for no effect and ±100 for the full control effect; potency is read from the fitted curve at half-maximal effect.

Take `Cc1cn(C2C=CC(CO)O2)c(=O)[nH]c1=O` (stereo unspecified): the max response was -43.4% in the experiment on HaCat, 6.19% in the experiment on KB-3-1 and -7.77% with NIH3T3.

In the case of `C=C1C[C@]23C[C@H]1CC[C@H]2[C@@]1(C)CCC[C@@]2(C)C(=O)O[C@@H]([C@@H]3O)[C@@H]12`, the max response in the experiment on HaCat was -2.64%; in the experiment with NIH3T3, -6.16%. Also, in the experiment with KB-3-1, the outcome was inactive.

On to `NC(=O)c1cnc(NCCc2ccc(O)c(Cl)c2)nc1NCc1ccccc1`, for which the Potency is 14.6 µM (active) in the experiment with HaCat, 16.4 µM (active) in the experiment on KB-3-1 and 5.17 µM (active) with NIH3T3.

Take `C/C=C(\C)C(=O)O[C@@H]1CC2[C@@H](CC=C3C[C@@H](O[C@H]4C[C@H](OC)[C@H](O[C@H]5C[C@H](OC)[C@H](O[C@@H]6O[C@H](C)[C@@H](O[C@H]7C[C@H](OC)[C@H](O[C@@H]8O[C@H](CO)[C@@H](O)[C@H](O)[C@H]8O)[C@@H](C)O7)[C@H](OC)[C@H]6O)[C@@H](C)O5)[C@@H](C)O4)CC[C@@]32C)[C@@]2(O)CC[C@H](C(C)=O)[C@@]12C` (stereo partly specified): the figures for the max response with HaCat, with KB-3-1 and in the experiment on NIH3T3 were -4.54%, 8.46% and -3.87%, respectively.

Consider `C/C=C/c1cc(OC)c2c(c1)[C@@H](C)[C@@H](c1ccc(O)c(OC)c1)O2`, for which the max response in the experiment with HaCat is -83.1%; in the experiment with KB-3-1, -24.2%; in the experiment with NIH3T3, -61.9%.

Consider `CCc1c(-c2ccccc2)c(-c2ccccc2)nn1-c1ccccc1-c1cccc(OCC(=O)O)c1`, for which the max response is -10.2% with HaCat and 0.468% with NIH3T3. The compound was called inactive in the experiment on KB-3-1.

With `CCCC(=O)C1CCN(c2ncnc3c2CN(C(=O)c2ccc(-c4ccccc4)cc2)CC3)CC1`, the max response is -5.72% with HaCat, -16.8% with KB-3-1 and -13.2% in the experiment on NIH3T3.

`COc1c2c(c(C)c3c1C(=O)OC3)O[C@@]1(C)CC(O)C(C(C)(C)O)[C@](C)(CCC(=O)O)[C@H]1C2` (stereo partly specified): the results for the max response in the experiment on HaCat and in the experiment with NIH3T3 were 2% and -2.21%, respectively. Also, the compound was called inactive in the experiment with KB-3-1.

Consider `CC(C)=CCCC1(C)C=Cc2c(c(C)cc3c2[nH]c2ccccc23)O1` (stereo unspecified), for which the max response was 3.9% in the experiment on HaCat, 6.53% with KB-3-1 and -4.99% in the experiment with NIH3T3.

Turning to `Cc1ccccc1C#Cc1ccc(CCC(=O)O)cc1`, the max response with HaCat was -15.6%; in the experiment with KB-3-1 it was -11.6%; in the experiment with NIH3T3, -10.2%.

For the compound `NC1CCCCN(c2c(F)cc3c(=O)c(C(=O)O)cn(C4CC4)c3c2Cl)C1` (stereo unspecified), the values for the max response in the experiment on HaCat, in the experiment on KB-3-1 and in the experiment on NIH3T3 were 0.186%, -4.74% and 1.34%, respectively.

On to `COc1cc(C(=O)NC2CCN(C)CC2)ccc1Nc1ncc2c(n1)N(C1CCCC1)CC(F)(F)C(=O)N2C`, for which the Potency was 0.116 µM (active) in the experiment with HaCat, 0.0058 µM (active) in the experiment on KB-3-1 and 2.06 µM (active) in the experiment with NIH3T3.

Consider `Clc1cc2c(NC3CCCC3)nnc(-c3ccncc3)c2cc1Cl`, for which the max response in the experiment on HaCat is -55.6%; with KB-3-1, 2.36%; in the experiment with NIH3T3, -2.41%.

For `COc1ccc([C@@]2(O)c3c(ccc4c3OC(C)(CCC=C(C)C)C=C4)NC(=O)[C@@H]2OC)cc1` (stereo partly specified), the max response was 1.02% in the experiment with HaCat, 4.57% in the experiment on KB-3-1 and -14.3% in the experiment on NIH3T3.

For `C/C=C/C=C/[C@@H]1O[C@](O)([C@H](CC)C(=O)NC/C=C/C=C(\C)[C@@H](OC)[C@@H](C)C2OC(/C=C/C=C/C=C(\C)C(=O)c3c(O)cc[nH]c3=O)[C@H](O)[C@@H]2O)[C@H](O)[C@H](O)C1(C)C` (stereo partly specified), the max response in the experiment on HaCat is -11.5%; with KB-3-1, 2.01%; in the experiment on NIH3T3, -4.29%.

As for `CC1=CCC2C(C)(C)CCC[C@]2(C)[C@@]12CC[C@](C)(CC(=O)O)O2` (stereo partly specified), the values for the max response with HaCat, in the experiment with KB-3-1 and in the experiment with NIH3T3 were -3.64%, -6.84% and -1.28%, respectively.

In the case of `COc1cc(C)c(C(=O)O[C@H]2[C@@H](OC(C)=O)[C@H](n3ccc(=O)[nH]c3=O)O[C@@H]2CO)c(OC)c1`, the max response in the experiment with HaCat was -9.32%; in the experiment with KB-3-1, 0.943%; with NIH3T3, -14.4%.

As to `CC/C=C/CC1=C(CCCCC(CCC(=O)O)OC(C)=O)CCC1=O` (stereo unspecified), the max response in the experiment with HaCat is -33.4%; with KB-3-1, -6.15%; in the experiment on NIH3T3 it was -0.117%.

As for `C=CC/C=C\C/C=C\CCCCCCCc1cccc(O)c1C(=O)O`, the max response in the experiment on HaCat was 3.56%; in the experiment on KB-3-1 it was 4.36%; with NIH3T3, -1.27%.

In the case of `O=C(NCc1ccc(F)cc1)C(=O)c1c[nH]c2ccccc12`, the max response with HaCat was -19.7%; in the experiment on KB-3-1 it was -9.55%; with NIH3T3 it was -16.4%.

Regarding `C=C1CCC2C(C)(C)CCC[C@]2(C)[C@H]1C/C=C(\CO)C(=O)C(=O)O` (stereo partly specified), the figures for the max response in the experiment with HaCat, in the experiment with KB-3-1 and with NIH3T3 were 3.5%, -9.53% and -2.57%, respectively.

As for `CC(=O)N1CCN(Cc2ccc([C@H](C)Nc3nccc(N4C(=O)OC[C@@H]4C(C)C)n3)cc2)CC1`, the max response was -0.103% in the experiment with HaCat, 2.58% in the experiment on KB-3-1 and -9.86% with NIH3T3.
